Results filed as inconclusive are left out. Values without a mark were called inactive. Calls of active or inactive are those of the source. Calls follow the shape of the dose curve; as a rule, active = well fitted cell-killing curve with a large enough effect in the repeat runs; inconclusive = weak or mixed curves, or effect the other way; inactive = flat fitted curve, though single readings scatter.

The source of these data is PubChem BioAssay (Tox21).
% is scaled to controls: 0 for no effect and ±100 for the full control effect; potency is read from the fitted curve at half-maximal effect.

The nature of the assay: cAMP Responsive Elements (CRE) small molecule agonists, cell-based qHTS assay: qHTS cell viability counter screen (AID 2060914).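 Also: viability read after 3 h of compound exposure; nearly all actives have a fitted effect of over 50% in size.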 The note with it: CRE-bla HEK293T viability, CellTiter-Glo luminescence, 5 h; series mostly up to 92.4 µM; activity change, negative = cytotoxicity: at the top concentration. From the text: National Center for Advancing Translational Sciences [NCATS]
Division of Preclinical Innovation [DPI]
U.S. Environmental Protection Agency [EPA]
National Institutes of Environmental Health Sciences [NIEHS]
National Toxicology Program [NTP]
U.S. Food and Drug Administration [FDA]
CREB (cyclic-AMP Responsive Element Binding Protein) is a cellular transcription factor. It binds to certain DNA sequences called cAMP Responsive Elements (CRE) and regulates the transcription of the genes. […] This cell line can be used to find agonists/antagonists of the cyclic AMP signaling pathway. The activation of the report gene under culture conditions can be detected by fluorescence intensity. This cell line has been used to screen the Tox21 10K compound library to identify agonists that induce oxidative stress. The cytotoxicity of the Tox21 compound library against the CRE-bla cell line was tested in parallel by measuring the cell viability using CellTiter-Glo assay (Promega, Madison, WI) in the same wells.
Tox21 Assay Protocol Summary:
CRE-bla Hek 293T cells were suspended in assay medium (DMEM containing 10% dialyzed FBS, 0.1 mM NEAA, 1 mM sodium pyruvate and 25 mM HEPES) and dispensed at 2,000 cells/5 uL /well into 1536-well black wall/clear bottom plates using a Multidrop Combi (ThermoFisher Scientific, Waltham, MA) dispenser. After the assay plates were incubated at 37 C/5% CO2 for 18 hrs, 23 nL of compounds dissolved in DMSO, positive controls or DMSO only was transferred to the assay plate by a pintool workstation (Kalypsys, San Diego, CA). After the plates were incubated at 37 C/5% CO2 for 3 hrs, 1 uL of LiveBLAzer B/G FRET substrate (Invitrogen, Carlsbad, CA) was added to each well using Bioraptr Flying Reagent Dispenser (FRD, Aurora Discovery, San Diego, CA). The plates were incubated at room temperature for 2 h, then fluorescence intensities were measured using an Envision plate reader (PerkinElmer, Shelton, CT) at Excitation 405nm, Emission 460nm and 530nm. The % activity was determined from the ratio of 460nm/530nm. For cell viability readout that measures cytotoxicity, 4 uL /well of CellTiter-Glo reagent was added into the assay plates using Bioraptr FRD. After 30 min incubation at room temperature, the luminescence intensity in the assay plates was measured using a ViewLux (PerkinElmer, Shelton, CT) plate reader.
A general note: qHTS replaces the single test concentration by a dilution series.
As for `CC/C=C/CCO`, the “activity change, negative = cytotoxicity” value is -3.14%.

For `CCCCC(CC)CN1C(=O)C2C3C=CC(C3)C2C1=O` (stereo not given), the “activity change, negative = cytotoxicity” value is -20.9%.

As to `CN1CCC(N(Cc2cccs2)c2ccccc2)CC1`, the “activity change, negative = cytotoxicity” value is 1.68% [at 42.5 µM].

Regarding `Cc1cc(-c2ccccc2)nnc1NCCN1CCOCC1`, the “activity change, negative = cytotoxicity” value was -5.6% [at 42.5 µM].

In the case of `Cc1ccc(C=O)cc1`, the “activity change, negative = cytotoxicity” value is -0.209% [at 42.5 µM].

On to `CCCCCCCC[N+](CCCCCCCC)(CCCCCCCC)CCCCCCCC`, for which the Potency was 30.6 µM (active).

In the case of `O=c1[nH]cccc1O`, the “activity change, negative = cytotoxicity” value is 16.3%.

For the compound `NC(=O)C1(N2CCCCC2)CCN(CCCN2c3ccccc3CCc3ccc(Cl)cc32)CC1`, the “activity change, negative = cytotoxicity” value is -14% [at 42.5 µM].

In the case of `CC1=NN(c2cc(Cl)c(S(=O)(=O)O)cc2Cl)C(=O)C1N=Nc1ccc(S(=O)(=O)O)cc1` (stereo not given), the Potency is 2.43 µM (active).

Turning to `COc1cccc(N)c1`, the “activity change, negative = cytotoxicity” value was -11.8%.

Consider `CCO[Si](C)(OCC)OCC`, for which the “activity change, negative = cytotoxicity” value was 12%.

Regarding `N=C(N)c1ccc2cc(OC(=O)c3ccc(N=C(N)N)cc3)ccc2c1`, the “activity change, negative = cytotoxicity” value is 9.19% [at 42.5 µM].

As to `CCOC(=O)c1ccc(C)cc1`, the “activity change, negative = cytotoxicity” value was 7.22%.

In the case of `CC(C)NCC(O)COc1cccc2ccccc12` (stereo not given), the Potency entry is “inactive”.

Take `C=COCCOCCOC=C`: the “activity change, negative = cytotoxicity” value was -11.4%.

In the case of `C[C@H]1C[C@H]2[C@@H]3CCC4=CC(=O)C=C[C@]4(C)[C@H]3C(=O)C[C@]2(C)[C@@]1(O)C(=O)CO`, the “activity change, negative = cytotoxicity” value was 1.9% [at 42.5 µM].

As for `c1ccc2c(c1)CCCC2C1=NCCN1` (stereo not given), the “activity change, negative = cytotoxicity” value was 7.4% [at 42.5 µM].

As for `CC1=C(CC(=O)O)c2cc(F)ccc2/C1=C\c1ccc(S(C)=O)cc1` (stereo not given), the “activity change, negative = cytotoxicity” value is 8.2% [at 42.5 µM].

In the case of `C=C(C)C(=O)OCCN(C)C`, the “activity change, negative = cytotoxicity” value was 7.83%.

On to `Nc1nnc(-c2ccc([N+](=O)[O-])o2)o1`, for which the “activity change, negative = cytotoxicity” value is -8.8%.

Take `Clc1nc2ccccc2nc1Cl`: the “activity change, negative = cytotoxicity” value is 0.415%.

Consider `Cc1nc(Nc2ncc(C(=O)Nc3c(C)cccc3Cl)s2)cc(N2CCN(CCO)CC2)n1`, for which the “activity change, negative = cytotoxicity” value was -12.7% [at 42.5 µM].

In the case of `Oc1ccc2c(c1)Cc1ccccc1-2`, the “activity change, negative = cytotoxicity” value is -17.1%.

For the compound `OCCN1CCOCC1`, the “activity change, negative = cytotoxicity” value was 27.8%.

Regarding `CCCCNc1cc(C(=O)O)cc(S(N)(=O)=O)c1Oc1ccccc1`, the “activity change, negative = cytotoxicity” value is -2.82% [at 42.5 µM].

For the compound `CCO[Si](CCCCl)(OCC)OCC`, the “activity change, negative = cytotoxicity” value was -12.2%.

For `C[Si](Cl)(c1ccccc1)c1ccccc1`, the “activity change, negative = cytotoxicity” value is -12.9%.

With `C[C@@H]1C[C@H]2[C@@H]3C[C@H](F)C4=CC(=O)C=C[C@]4(C)[C@@]3(F)[C@@H](O)C[C@]2(C)[C@@]1(O)C(=O)CO`, the “activity change, negative = cytotoxicity” value was 13.5% [at 42.5 µM].

As for `Cc1cc(-c2ccc(N=Nc3cc(S(=O)(=O)O)c4ccccc4c3N)c(C)c2)ccc1N=Nc1cc(S(=O)(=O)O)c2ccccc2c1N`, the “activity change, negative = cytotoxicity” value is 0.111%.

Turning to `NS(=O)(=O)c1ccc(Cl)c(S(N)(=O)=O)c1`, the “activity change, negative = cytotoxicity” value is 2.07% [at 42.5 µM].

For `C1CCN(CN2CCCCC2)CC1`, the “activity change, negative = cytotoxicity” value was 0.294%.

For the compound `CCNC(=O)N1CCN(CCCC(c2ccc(F)cc2)c2ccc(F)cc2)CC1`, the “activity change, negative = cytotoxicity” value is -2.42% [at 42.5 µM].

As to `c1ccc(CCc2ccccc2)cc1`, the “activity change, negative = cytotoxicity” value is -7%.

For `COc1c(C)c2c(c(O)c1C/C=C(\C)CCC(=O)OCCN1CCOCC1)C(=O)OC2`, the “activity change, negative = cytotoxicity” value is -21.1% [at 42.5 µM].

In the case of `CC(=O)c1ccc(O)c(C(N)=O)c1`, the “activity change, negative = cytotoxicity” value is -3.54% [at 42.5 µM].

In the case of `Fc1ccccc1`, the “activity change, negative = cytotoxicity” value is -1.48%.

Take `CC[C@H]1CN2CCc3cc(OC)c(OC)cc3[C@@H]2C[C@@H]1C[C@H]1NCCc2cc(OC)c(OC)cc21`: the “activity change, negative = cytotoxicity” value is 10.2%.

On to `Cc1cc2c(cc1S(N)(=O)=O)S(=O)(=O)CCC2`, for which the “activity change, negative = cytotoxicity” value is 3.21% [at 42.5 µM].

In the case of `O=C1OC(=O)C2CCCCC12` (stereo not given), the “activity change, negative = cytotoxicity” value was 0.48%.

Regarding `CC(C)(Oc1ccc(Cl)cc1)C(=O)O`, the Potency entry is “inactive”.
